Bioassay records: PubChem BioAssay, several laboratories
Vc quorum ag: inducers of Vibrio cholerae quorum light production without autoinducers, primary screen, BH1578 luxS cqsA deficient, single point; AID 588436, 2011; 350,000 tested, 0.16% active; V. cholerae BH1578 lux reporter, luminescence, 6 h; activation, % at 18.7 µM; in the data active = activation mostly above about 9.7%, no sharp cut-off
FBA Mtb inh: Mtb FBA enzyme inhibitors, primary screen, biochemical, fluorescence, strain H37Rv; purified M. tuberculosis FBA, fluorescence read-out; inhibition, % at 1 µM; 360,000 tested, 2.3% active; in the data active = inhibition above about 27%;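 also: 0% = vehicle and 100% = reference inhibitor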
Target sequence (P9WQA3 whole entry, looked up): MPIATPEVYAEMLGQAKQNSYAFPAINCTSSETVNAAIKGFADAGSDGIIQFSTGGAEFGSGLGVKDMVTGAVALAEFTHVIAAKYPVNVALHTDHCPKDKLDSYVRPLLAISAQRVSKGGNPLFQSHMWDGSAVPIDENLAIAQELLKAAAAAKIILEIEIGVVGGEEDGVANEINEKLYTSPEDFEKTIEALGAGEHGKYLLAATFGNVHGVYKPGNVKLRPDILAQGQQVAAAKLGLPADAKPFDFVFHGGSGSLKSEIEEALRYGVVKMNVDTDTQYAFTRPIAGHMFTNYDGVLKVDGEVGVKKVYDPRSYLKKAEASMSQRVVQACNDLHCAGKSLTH
CCHF vOTU inh: CCHFV vOTU protease inhibitors, primary screen, biochemical, Pep-AMC substrate, fluorescence. inhibition, % at 11.5 µM. Crimean-Congo hemorrhagic fever virus L polyprotein viral ovarian tumor (vOTU) protease …. AID 651958, 2012. 370,000 tested, 0.55% active; also: 0% = vehicle wells with enzyme and 100% = no enzyme wells
GDH-TPI counter: GDH-TPI coupling enzyme inhibitors, primary screen, artefact control for M. tuberculosis FBA inhibitor project, biochemical, absorbance, full deck. GDH-TPI coupled enzyme counterscreen, NADH absorbance. AID 588335, 2011. 360,000 tested, 1.2% active. inhibition, % at 4.8 µM;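 also: 0% = DMSO wells and 100% = wells lacking the enzyme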
An asterisk follows results filed as active; i = inactive; · = not tested or not shown; + = active, no number. Most compounds without a hit are left out; they make up all but 3.9% or so of the library. Rule as the data show it, unless noted: active = inhibition above about 30%; inactive = the rest.

SMILES | Vc quorum ag | FBA Mtb inh | CCHF vOTU inh | GDH-TPI counter
COc1ccc2cc(/C=C/C(=O)N3CCN(CC(=O)N4CCCCCC4)CC3)ccc2c1 | 1 | 30* | · | 14
Cn1c(=O)c2cc(NC(=S)NCc3ccccc3F)ccc2n1Cc1ccc(F)cc1 | i | 12 | -66 | 9
COc1ccccc1C1CC(c2ccc(NS(C)(=O)=O)cc2)=NN1C(=O)c1ccccc1 (centres undefined) | 1 | -12 | 1 | 9
CCCCN(CCCC)c1cc(C)nc(-c2ccccc2O)n1 | -17 | 9 | 10 | 2
Cc1[nH]n(-c2ccccc2)c(=O)c1/C=N/N1C(=O)c2cccc3cccc(c23)C1=O | 0 | -7 | 3 | 30
COC(=O)C1=CN(C(C)C)C=C(C(=O)OC)C1c1cccc(OC)c1 | i | + | -211 | 17
COc1ccc(S(=O)(=O)N2c3ccccc3OCC2C)cc1 (centres undefined) | 0 | 0 | 3 | 1
N=c1c(C(=O)NCc2ccc(F)cc2)cc2c(=O)n3ccccc3nc2n1CC1CCCO1 (centres undefined) | 5 | + | -172 | 13
COCCn1c(-c2ccc(C#N)cc2)nc2c1c(=O)[nH]c(=O)n2Cc1ccccc1 | 0 | + | -52 | -5
COC(=O)c1cn(-c2ccc(-c3noc4c3C(=O)N(CC(=O)N3CCOCC3)CC4)cc2)nn1 | · | · | -8 | ·
CC1(CC(=O)N/N=C/c2ccc(-c3ccc(C(=O)O)cc3)o2)OCCO1 | 0 | 16 | 18 | 60*
COc1ccccc1/C=N/NC(=O)c1cc2c(OC)c(OC)ccc2[nH]1 | i | -2 | 12 | 34*
CC(=O)Oc1ccc(/C=C2/CCc3ccccc3C2=O)cc1 | 0 | -2 | 4 | 18
CC(=O)/C=N/Nc1ccccc1 | 0 | 2 | -10 | 36*
O=S(=O)(NC1CCCc2ccccc21)c1cnc[nH]1 (centres undefined) | -1 | 3 | 8 | 2
O=C(CNc1ccc2c(c1)OCO2)N/N=C\c1cn(Cc2ccccc2)c2ccccc12 | -1 | 1 | -1 | 31*
CC(C)(C)OC(=O)NCCCC[C@@H](C(=O)NCCCCCCCCCCC(=O)N1CCN(C(=O)OC(C)(C)C)CC1)n1cc(CCO)nn1 | -2 | 0 | -2 | 4
Cc1cc(Cl)ccc1OCC(=O)NNC(=O)C1CSC2(C)CCC(=O)N12 (centres undefined) | i | 0 | -2 | -7
CCOC(=O)C1CCN(C(=O)c2ccc3c(=O)n4c(nc3c2)CCCCC4)CC1 | -1 | 7 | 4 | 6
CC(C)(C)C(=O)OCc1cn(-c2ccccc2)nn1 | 0 | 0 | -4 | 18
O=C(NCc1ccccc1)c1ccc(-c2cn[nH]c2)c2ccoc12 | -1 | 32* | -6 | 10
Cc1ccc2oc(C(=O)N3CCCCCC3)c(C)c2c1 | 0 | 1 | -1 | -3
Cn1c(=O)c2cc(NC(=O)NCc3ccccc3)ccc2n1Cc1ccc(Cl)cc1 | i | 123* | -120 | -7
CCCC(=O)Nc1nnc(SCC(=O)Nc2ccc3c(c2)OCCO3)s1 | i | 1 | 5 | -1
O=C(O)C1CCc2sc3[nH]c(=S)n(-c4ccccc4)c(=O)c3c21 (centres undefined) | -1 | 4 | 0 | 34*
SMILES | Vc quorum ag | FBA Mtb inh | CCHF vOTU inh | GDH-TPI counter
COCCOC(=O)c1cc(C(=O)c2cc(F)ccc2O)coc1=N | i | 17 | -8 | 37*
Nc1nnc(CC(=O)N/N=C/c2ccc(-c3cccc(C(=O)O)c3)o2)s1 | 0 | 4 | 24 | 46*
COc1ccc(NC(=O)N(C)C[C@H]2Oc3ccc(NC(=O)Cn4cnnn4)cc3C(=O)N([C@H](C)CO)C[C@@H]2C)cc1 | i | -2 | 7 | -2
COc1ccc(-c2cc3nc4n(c(=O)c3s2)CCC4)cc1 | -1 | + | -92 | 13
O=C(N/N=C/c1cccc2ccccc12)c1ccc(CN2CCOCC2)cc1 | i | 6 | -1 | 41*
COc1ccc(C(=O)N/C(=C/c2cccs2)c2nc3ccccc3[nH]2)cc1OC | 0 | 3 | 6 | 47*
CC[C@@]1(O)C(=O)OCc2c1cc1n(c2=O)Cc2cc3c(CN(C)C)c(O)ccc3nc2-1 | 4 | 8 | -20 | 34*
NC(=O)c1ccc2c(=O)n3c(-c4cc(Cl)c(N)c(Cl)c4)csc3nc2c1 | -11 | 3 | 2 | 11
CCOc1ccc2[nH]c(C(=O)N/N=C/c3cc(OC)c(OC)c(OC)c3)cc2c1 | i | 2 | -1 | 22
COc1ccc2nc(N/C(N)=N/C(=S)Nc3c(C)cccc3C)nc(C)c2c1 | 0 | 17 | -20 | -1
COc1cc(/C=C2\SC(=Nc3ccccc3OC)NC2=O)ccc1O | -1 | -2 | 9 | 25
